{"source": "PubChem BioAssay (NCATS)", "note": "Results filed as inconclusive are left out. Active and inactive are the calls of the source. The call rests on the fitted dose curve; in most records, active means well fitted inhibition curve with a large enough effect; inconclusive means small, poorly fitted or top-dose-only effect; inactive means flat fitted curve, though single readings scatter. On the % scale 0 is the no-effect control and ±100 the full control effect."}
{"target": "Calcium and integrin-binding protein 1 (Homo sapiens) (UniProt Q99828)", "sequence (Q99828 whole entry, looked up)": "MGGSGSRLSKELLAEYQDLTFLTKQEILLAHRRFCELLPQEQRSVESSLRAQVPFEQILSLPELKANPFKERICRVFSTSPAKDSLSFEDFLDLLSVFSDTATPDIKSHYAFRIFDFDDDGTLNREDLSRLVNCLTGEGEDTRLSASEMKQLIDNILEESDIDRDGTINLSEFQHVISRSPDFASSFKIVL", "assay": "Primary qHTS for Identification of Calcium Integrin Binding Protein 1 (CIB1) Competitor (AID 1508620);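 further: GST tagged CIB1 binding a fluorescein labelled alphaIIb integrin peptide tracer; top concentration of the series differs between compounds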", "details": "CIB1-GST / FITC-alphaIIb peptide fluorescence polarization; series mostly up to 114 µM; activity change, negative = inhibition: at the top concentration", "summary_of_the_method": "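Fluorescence polarization competition: CIB1-GST (1 uM final) preincubated with compound 15 min at room temperature, then FITC-labeled alphaIIb peptide (100 nM final) added for another 15 min. Polarization read at Ex 480/Em 540.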"}
{"smiles": "Cc1ccc(-c2nn(CC(=O)N(C)C(C)c3ccco3)c(=O)cc2C)cc1", "note": "(stereo unspecified)", "activity change, negative = inhibition": "-8% (inactive)"}
{"smiles": "CC(=O)Nc1cccc(OC2=NS(=O)(=O)c3ccccc32)c1", "activity change, negative = inhibition": "-6.11% (inactive)"}
{"smiles": "Cc1cc2c(s1)c1cnn(Cc3c(F)ccc(C)c3F)c(=O)c1n2C", "activity change, negative = inhibition": "0.24% (inactive)"}
{"smiles": "Cc1cc(NS(=O)(=O)c2ccc(NC(=O)Cc3cccc(Cl)c3)cc2)no1", "activity change, negative = inhibition": "-13.8% (inactive)"}
{"smiles": "COc1ccc(-c2nnc3n2N=C(c2c(OC)cccc2OC)CS3)cc1OC", "activity change, negative = inhibition": "-0.308% (inactive)"}
{"smiles": "CC(C)(N)C(=O)Nc1ccc(Cl)cc1C(=O)c1ccc[nH]1", "activity change, negative = inhibition": "-0.117% (inactive)"}
{"smiles": "Cc1nc(-c2ccccc2)oc1-c1ccc2ncnc(NCc3ncc[nH]3)c2c1", "activity change, negative = inhibition": "-6.5% (inactive)"}
{"smiles": "Nc1nnc(-c2ccc3ccccc3c2)o1", "activity change, negative = inhibition": "5.86% (inactive)"}
{"smiles": "CC(=O)c1ccc(N2CCN(S(=O)(=O)c3ccc4[nH]c(=O)[nH]c4c3)CC2)cc1", "activity change, negative = inhibition": "36% (inactive)"}
{"smiles": "Cc1cc(NS(=O)(=O)Cc2ccc(NC(=O)Cc3ccc(Cl)c(Cl)c3)cc2)no1", "activity change, negative = inhibition": "-19% (inactive)"}
{"smiles": "O=S(=O)(Nc1nc(-c2ccccc2C(F)(F)F)nc2ccccc12)c1ccc(-c2cccnc2)cc1", "activity change, negative = inhibition": "1.38% (inactive)"}
{"smiles": "CCNC(=O)C1CCN(C(=O)C(C)(C)NC(=O)Nc2ccccc2Cl)CC1", "activity change, negative = inhibition": "-2.15% (inactive)"}
{"smiles": "Cc1ccnc(NC(=S)N2CCN(c3ccc(Br)cc3)CC2)c1", "activity change, negative = inhibition": "-8.65% (inactive)"}
{"smiles": "CN1CCOc2cc(S(=O)(=O)N3CCN(S(=O)(=O)c4c(F)cccc4F)CC3)cnc21", "activity change, negative = inhibition": "5.26% (inactive)"}
{"smiles": "Cc1ccc(CNc2ccc(N3CCN(C(=O)OC(C)(C)C)CC3)cc2)cc1", "activity change, negative = inhibition": "0.537% (inactive)"}
{"smiles": "O=C1CCc2cc([S+](=O)([O-])Nc3ccc(N[S+](=O)([O-])c4ccc5c(c4)CCC(=O)N5)cc3)ccc2N1", "activity change, negative = inhibition": "5.37% (inactive)"}
{"smiles": "CN(C)c1ccc(-c2csc(N3CCC(C(N)=O)CC3)n2)cc1", "activity change, negative = inhibition": "-3.34% (inactive)"}
{"smiles": "c1nc(NCC2CCCO2)c2ccc(-c3ccc4c(c3)OCO4)cc2n1", "note": "(stereo unspecified)", "activity change, negative = inhibition": "-7.79% (inactive)"}
{"smiles": "CN(C)c1ccc(C(=O)NCC(=O)OC(C(=O)Nc2cc(C(F)(F)F)ccc2Cl)c2ccccc2)cc1", "note": "(stereo unspecified)", "activity change, negative = inhibition": "5.84% (inactive)"}
{"smiles": "CC(C)(C)OC(=O)NCCOCCOCCOc1ccc(-c2no[n+]([O-])c2C#N)cc1", "activity change, negative = inhibition": "1.77% (inactive)"}
{"smiles": "O=C1Nc2ccccc2C1Cc1cc(Cl)c(O)c(Cl)c1", "note": "(stereo unspecified)", "activity change, negative = inhibition": "0.0598% (inactive)"}
